Several values for one entry are separate records, joined by “and”; a condition that tells them apart may be missing. Identical values can stand only once. Results filed as inconclusive are left out. Where a structure was tested more than once in an assay, its records may differ in their call. Activity calls are given as the source filed them. Calls follow the shape of the dose curve; as a rule, active = well fitted curve in the direction sought with a large enough effect in the repeat runs; inconclusive = weak or mixed curves; inactive = no such curve, though single readings can be large; an effect the other way counts as inactive or inconclusive.
System: not listed separately
Assay: qHTS assay to identify small molecule antagonists of the constitutive androstane receptor (CAR) signaling pathway - cell viability counter screen (AID 1224837); also: nearly all actives have a fitted effect of over 45% in size
Conditions: HepG2-CYP2B6-hCAR viability, CellTiter-Fluor, 23 h, co-treated with 50 nM CITCO; series mostly up to 92.4 µM; activity change, negative = cytotoxicity: at the top concentration
Summary of the method: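 Read-out: CellTiter-Fluor fluorescence after 23 hr at 37 C/5% CO2. Cells: HepG2 double-stable for hCAR and CYP2B6-2.2kb. Compounds tested at 15 concentrations in the presence of CITCO, final concentration 50 nM.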
% is scaled to controls: 0 for no effect and ±100 for the full control effect.

Row | Structure (SMILES) | activity change, negative = cytotoxicity | Potency
1 | CCCCC#N | -3.4% (inactive) | 
2 | CC1(C)CC(=O)CC(C)(C)N1[O] | 5.14% (inactive) | 
3 | CCCCCCCCCCCCCCCl | 0.116% (inactive) | 
4 | FC(Cl)(Cl)C(F)(Cl)Cl | 3.29% (inactive) | 
5 | CC(C)(C)OOC(C)(C)CCC(C)(C)OOC(C)(C)C | -11.6% (inactive) | 
6 | ClCc1ccccc1Cl | 0.644% (inactive) | 
7 | c1ccc2sc(SNC3CCCCC3)nc2c1 |  | inactive
8 | O=S(=O)(c1ccccc1)c1ccccc1 | -10.6% (inactive) | 
9 | O=C(O)C(Cl)(Cl)Br | 1.52% (inactive) | 
10 | N#CC(C#N)=Cc1ccc(O)c(O)c1 | 1.61% [at 42.5 µM] (inactive) | 
11 | O=C(O)C(F)(F)C(F)(F)C(F)(F)C(F)(F)C(F)(F)F | 6.23% (inactive) | 
12 | C=CCc1ccc(OC(=O)Cc2ccccc2)c(OC)c1 | 0.621% (inactive) | 
13 | C[C@H]1O[C@H](OC2[C@@H](O)[C@@H](O)C(O)[C@H](O)[C@H]2O)[C@@H](N)C[C@@H]1N=C(N)C(=O)O (stereo partly drawn) | 0.584% (inactive) | 

Biological target: Nuclear receptor subfamily 1 group I member 3 (Homo sapiens) (UniProt Q14994)
Sequence (Q14994 whole entry, looked up): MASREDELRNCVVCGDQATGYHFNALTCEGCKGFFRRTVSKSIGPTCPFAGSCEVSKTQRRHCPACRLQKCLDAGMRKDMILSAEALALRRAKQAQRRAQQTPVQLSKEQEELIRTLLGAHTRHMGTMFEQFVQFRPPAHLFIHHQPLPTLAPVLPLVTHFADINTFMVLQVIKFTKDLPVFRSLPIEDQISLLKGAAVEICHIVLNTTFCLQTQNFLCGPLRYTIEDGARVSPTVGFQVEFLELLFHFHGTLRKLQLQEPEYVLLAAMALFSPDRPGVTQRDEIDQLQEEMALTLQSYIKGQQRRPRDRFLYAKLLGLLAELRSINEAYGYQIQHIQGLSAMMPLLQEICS
Assay: qHTS assay to identify small molecule antagonists of the constitutive androstane receptor (CAR) signaling pathway (AID 1224838);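 also: HepG2 cells stably expressing hCAR with CYP2B6 luciferase reporter stimulated by CITCO; nearly all actives have a fitted effect of over 40% in size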; also: potency is read from the fitted curve at half-maximal effect
Conditions: HepG2-CYP2B6-hCAR luciferase, CITCO-stimulated, 24 h; series mostly up to 92.4 µM; activity, negative = inhibition: at the top concentration
Summary of the method: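 Read-out: ONE-Glo luciferase luminescence after 30 min at room temperature. HepG2-CYP2B6-hCAR double-stable cells, compounds in 15-point titration plus 50 nM CITCO final, 24 h at 37 C/5% CO2.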

Row | Structure (SMILES) | activity, negative = inhibition | Potency
14 | CCC1(CCC(C)C)C(=O)NC(=O)NC1=O | 12.5% (inactive) | 
15 | Clc1ccccc1 | 18.6% (inactive) | 
16 | CCCCC1C(=O)NC(=O)N(C2CCCCC2)C1=O (stereo not drawn) | -3.67% [at 42.5 µM] (inactive) | 
17 | C[C@H](N)[C@H](O)c1ccc(O)c(O)c1 | 16.8% [at 42.5 µM] (inactive) | 
18 | CCCN(CCC)c1c([N+](=O)[O-])cc(C(C)C)cc1[N+](=O)[O-] |  | inactive and 1 nM (active)
19 | CCOC(C(=O)OCCN(C)C)(c1ccccc1)c1ccccc1 | 48.9% [at 42.5 µM] (inactive) | 
20 | O=C=NC1CCCCC1 | 44.4% (inactive) | 
21 | CCOP(=S)(OCC)SCSc1cc(Cl)ccc1Cl | -12.6% (inactive) | 
22 | CCCCCCCCCCCCN(C)C | -3.01% (inactive) | 
23 | O=C(O)c1cc(I)cc(I)c1I | -0.633% (inactive) | 
24 | CN1C(=O)CN=C(c2ccccc2)c2cc([N+](=O)[O-])ccc21 | 9.69% [at 42.5 µM] (inactive) | 
25 | CCOP(=S)(OCC)Oc1ccc(S(C)=O)cc1 (stereo not drawn) | -1.29% (inactive) | 
26 | CC(C)(c1ccccc1)c1cc(-n2nc3ccccc3n2)c(O)c(C(C)(C)c2ccccc2)c1 | 7.14% [at 42.5 µM] (inactive) | 
27 | Cc1nnc(-c2ccccc2)c(=O)n1N | 14.4% (inactive) | 
28 | O=CC=O | -10.1% (inactive) | 
29 | CCC1(CC)C(=O)NC(=O)NC1=O | 12.4% [at 42.5 µM] (inactive) | 
30 | CC(Cl)C(=O)O (stereo not drawn) | -10.6% (inactive) | 
31 | O=S(=O)(Cl)Cl | -1.42% (inactive) | 
32 | COc1ccc(C(O)(c2cncnc2)C2CC2)cc1 (stereo not drawn) | 16.2% (inactive) | 
33 | O=C(O)CCCOc1ccc(Cl)cc1Cl |  | inactive

Row | Structure (SMILES) | activity, negative = inhibition | Potency
34 | O=C1CC[C@@]2(O)[C@H]3Cc4ccc(O)c5c4[C@@]2(CCN3CC2CC2)[C@H]1O5 | -19.8% [at 42.5 µM] (inactive) | 
35 | C=CCSSCC=C | -74.7% (inactive) | 
36 | Nc1ccccc1C(=O)OCC(O)CO (stereo not drawn) | -23.5% [at 42.5 µM] (inactive) | 
37 | FC(F)OC(F)(F)C(F)Cl (stereo not drawn) | -5.76% (inactive) | 
38 | COCc1cnc(C2=NC(C)(C(C)C)C(=O)N2)c(C(=O)O)c1 (stereo not drawn) | 9.98% (inactive) | 
39 | Nc1cc(Cl)cc(C(=O)O)c1Cl |  | inactive
40 | CCCCC#N | 1.54% (inactive) | 
41 | CC1(C)CC(=O)CC(C)(C)N1[O] | -9.76% (inactive) | 
42 | CCCCCCCCCCCCCCCl | -4.41% (inactive) | 
43 | FC(Cl)(Cl)C(F)(Cl)Cl | 7.28% (inactive) | 
44 | CC(C)(C)OOC(C)(C)CCC(C)(C)OOC(C)(C)C | 0.0658% (inactive) | 
45 | ClCc1ccccc1Cl | 13.7% (inactive) | 
46 | c1ccc2sc(SNC3CCCCC3)nc2c1 |  | inactive
47 | O=S(=O)(c1ccccc1)c1ccccc1 | 58.7% (inactive) | 
48 | O=C(O)C(Cl)(Cl)Br | -1.42% (inactive) | 
49 | N#CC(C#N)=Cc1ccc(O)c(O)c1 | -1.98% [at 42.5 µM] (inactive) | 
50 | O=C(O)C(F)(F)C(F)(F)C(F)(F)C(F)(F)C(F)(F)F | 34.2% (inactive) | 
51 | C=CCc1ccc(OC(=O)Cc2ccccc2)c(OC)c1 | 25.9% (inactive) | 
52 | C[C@H]1O[C@H](OC2[C@@H](O)[C@@H](O)C(O)[C@H](O)[C@H]2O)[C@@H](N)C[C@@H]1N=C(N)C(=O)O (stereo partly drawn) | 2.94% (inactive) | 

Biological target: Nuclear receptor subfamily 1 group I member 3 (Homo sapiens) (UniProt Q14994)
Assay: qHTS assay to identify small molecule agonists of the constitutive androstane receptor (CAR) signaling pathway (AID 1224839); also: nearly all actives have a fitted effect of over 15% in size; also: potency is read from the fitted curve at half-maximal effect
Conditions: HepG2 hCAR CYP2B6-luciferase, agonist mode, 24 h; series mostly up to 92.4 µM; activation: at the top concentration
Summary of the method: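 A 15-concentration quantitative screen uses HepG2 cells co-transfected stably with human CAR and CYP2B6-2.2kb reporter. Treatment lasts 24 h with 0.75 uM PK11195 final present; ONE-Glo luminescence is the signal.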

Row | Structure (SMILES) | activation | Potency
53 | CCC1(CCC(C)C)C(=O)NC(=O)NC1=O | -0.0943% (inactive) | 
54 | Clc1ccccc1 | -1.93% (inactive) | 
55 | CCCCC1C(=O)NC(=O)N(C2CCCCC2)C1=O (stereo not drawn) | -1.8% [at 42.5 µM] (inactive) | 
56 | C[C@H](N)[C@H](O)c1ccc(O)c(O)c1 | -1.79% [at 42.5 µM] (inactive) | 
57 | CCCN(CCC)c1c([N+](=O)[O-])cc(C(C)C)cc1[N+](=O)[O-] |  | 33.6 µM (active) and inactive
58 | O=C=NC1CCCCC1 | 12.1% (inactive) | 
59 | CCOP(=S)(OCC)SCSc1cc(Cl)ccc1Cl | -1.29% (inactive) | 
60 | O=C(O)c1cc(I)cc(I)c1I | 5.24% (inactive) | 
61 | CN1C(=O)CN=C(c2ccccc2)c2cc([N+](=O)[O-])ccc21 | 0.577% [at 42.5 µM] (inactive) | 
62 | CCOP(=S)(OCC)Oc1ccc(S(C)=O)cc1 (stereo not drawn) | -6.21% (inactive) | 
63 | CC(C)(c1ccccc1)c1cc(-n2nc3ccccc3n2)c(O)c(C(C)(C)c2ccccc2)c1 | 0.979% [at 42.5 µM] (inactive) | 
64 | Cc1nnc(-c2ccccc2)c(=O)n1N | 7.82% (inactive) | 
65 | O=CC=O | -1% (inactive) | 
66 | CC(Cl)C(=O)O (stereo not drawn) | -1.28% (inactive) | 
67 | O=S(=O)(Cl)Cl | -1.68% (inactive) | 
68 | O=C(O)CCCOc1ccc(Cl)cc1Cl | 4.11% (inactive) | 

Row | Structure (SMILES) | activation | Potency
69 | O=C1CC[C@@]2(O)[C@H]3Cc4ccc(O)c5c4[C@@]2(CCN3CC2CC2)[C@H]1O5 | 0.2% [at 42.5 µM] (inactive) | 
70 | C=CCSSCC=C | -8.35% (inactive) | 
71 | Nc1ccccc1C(=O)OCC(O)CO (stereo not drawn) | 1.04% [at 42.5 µM] (inactive) | 
72 | FC(F)OC(F)(F)C(F)Cl (stereo not drawn) | -0.56% (inactive) | 
73 | COCc1cnc(C2=NC(C)(C(C)C)C(=O)N2)c(C(=O)O)c1 (stereo not drawn) | -1.06% (inactive) | 
74 | CCCCC#N | -1.08% (inactive) | 
75 | CC1(C)CC(=O)CC(C)(C)N1[O] | -4.53% (inactive) | 
76 | CCCCCCCCCCCCCCCl | -1.4% (inactive) | 
77 | FC(Cl)(Cl)C(F)(Cl)Cl | -0.232% (inactive) | 
78 | ClCc1ccccc1Cl | 0.0446% (inactive) | 
79 | c1ccc2sc(SNC3CCCCC3)nc2c1 |  | 53.9 µM (active)
80 | O=C(O)C(Cl)(Cl)Br | -0.18% (inactive) | 
81 | O=C(O)C(F)(F)C(F)(F)C(F)(F)C(F)(F)C(F)(F)F | -2.52% (inactive) | 
82 | C=CCc1ccc(OC(=O)Cc2ccccc2)c(OC)c1 | 6.87% (inactive) | 
83 | C[C@H]1O[C@H](OC2[C@@H](O)[C@@H](O)C(O)[C@H](O)[C@H]2O)[C@@H](N)C[C@@H]1N=C(N)C(=O)O (stereo partly drawn) | -1.51% (inactive) | 

Source: PubChem BioAssay (Tox21)
